Source: PubChem
tim23-1 inh = growth inhibitors of tim23-1 mutant yeast, primary screen, luminescence, uHTS; inhibition, % at 20 µM; 1.3% of 330,000 active; AID 463212, 2010; S. cerevisiae tim23-1 growth, BacTiter-Glo luminescence, 24 h;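 active = growth inhibition of the mutant yeast at or above 50%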;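 note: temperature-sensitive mutant grown at 25 °C; plate controls were DMSO-treated mutant yeast for no effect and medium wells lacking yeast for full effect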
NALP3 yeast inh = NALP3 inflammasome inhibitors in reconstituted yeast, primary screen, luminescence, uHTS. Yeast reconstituted NLRP3/ASC/caspase-1, beta-gal luminescence, 24 h. inhibition, % at 10 µM. 0.39% of 330,000 active. AID 2825, 2010;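 active = inhibition of 50% or more; inactive = inhibition below 50%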;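 note: plate controls were induced DMSO wells for no effect and uninduced yeast grown without galactose for full effect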
Yeast superoxide = reduction of superoxide in aged yeast, primary screen, HTS; 0.18% of 330,000 active; AID 2690, 2010; S. cerevisiae aged cells, superoxide DHE fluorescence; stronger effect = lower value; superoxide response (% of plate mean), % at 10 µM;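 active = superoxide response under a set limit, about three screen SD below normal, cut at about 65% in these data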;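 note: yeast aged for seven days with compound at 30 °C before DHE staining; 100% = average MFI of all compound-treated wells on the plate with controls excluded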
tim10-1 inh = growth inhibitors of tim10-1 mutant yeast, primary screen, luminescence, uHTS; S. cerevisiae tim10-1 ts strain growth, BacTiter-Glo, 24 h; inhibition, % at 20 µM; 2.2% of 330,000 active; AID 463190, 2010;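 active = inhibition of at least 40%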;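 note: mutant grown at 25 °C; 0% = DMSO wells with yeast and 100% = wells holding no yeast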
TIM10 inh = growth inhibitors of isogenic TIM10 control yeast, primary screen, counter-screen for tim10-1 yeast inhibitor project, luminescence, uHTS. S. cerevisiae TIM10 strain growth, BacTiter-Glo luminescence, 24 h. inhibition, % at 10 µM. 1.4% of 330,000 active. AID 463195, 2010;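 active = inhibition of 40% or more at the single tested concentration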;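 note: wild-type TIM10 isogenic control strain grown at permissive 25 °C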
tim10 confirm = growth inhibitors of wild-type TIM10 yeast, confirmation, counter-screen for tim10-1 synthetic lethality project, single concentration, luminescence, S. cerevisiae; shares compounds with TIM10 inh; S. cerevisiae tim10 strain growth, BacTiter-Glo luminescence, 24 h; inhibition, % at 10 µM; 63% of 4,600 active; AID 463215, 2010;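 active = inhibition of yeast growth at or above a set limit in either of two replicates at 10 µM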;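 note: this counterscreen used the strain with wild-type TIM10; 0% = yeast with DMSO and 100% = medium wells lacking yeast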
tim23-1 confirm = tim23-1 mutant yeast growth inhibitors, confirmation, luminescence, single concentration; shares compounds with tim23-1 inh; 83% of 4,400 active; inhibition, % at 20 µM; S. cerevisiae tim23-1 growth, BacTiter-Glo luminescence, 24 h;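 active = inhibition above about 39% in either of two replicate wells at 20 µM, limit read from the data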;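 note: temperature-sensitive tim23-1 mutant grown at 25 °C; 0% = DMSO wells with yeast and 100% = medium wells without yeast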
Active calls of the source: *. Rows were chosen to be rich in hits. Some 3.8% of all compounds tested hit in one or more screens of this group.

What do the screens show for `COCc1cc(=O)[nH]c(SCCS(=O)(=O)c2ccc(Cl)cc2Cl)n1`?
tim23-1 inh: 57.7*; NALP3 yeast inh: -11.4; Yeast superoxide: 70.8; tim10-1 inh: 31.0; TIM10 inh: 43.8*; tim10 confirm: 35.1*; tim23-1 confirm: 28.2

Results for O=S(=O)(c1cc(Cl)ccc1Cl)N1CCCCC1 ?
tim23-1 inh: 8.1; NALP3 yeast inh: -24.9; Yeast superoxide: 92.8; tim10-1 inh: 7.7; TIM10 inh: -19.9

What do the screens show for `CC1CC(C)CN(C(=S)Nc2ccc(SC(F)F)cc2)C1` (stereo unspecified)?
tim23-1 inh: 54.2*; NALP3 yeast inh: 26.1; Yeast superoxide: 102.3; tim10-1 inh: 34.0; TIM10 inh: 52.4*; tim10 confirm: -1.9; tim23-1 confirm: 52.4*

What do the screens show for `CC(C)(C)OC(=O)N[C@@H](Cc1ccccc1)C(=O)N[C@@H](CO)[C@H](O)[C@@H]1C[C@@H]1C(=O)NC1CC1`?
tim23-1 inh: -8.8; NALP3 yeast inh: 7.8; Yeast superoxide: 98.2; tim10-1 inh: -10.5; TIM10 inh: -6.0

Results for CN(C(=S)NC(=O)c1ccccc1Br)C1CCCCC1 ?
tim23-1 inh: 50.2*; NALP3 yeast inh: -11.4; Yeast superoxide: 71.8; tim10-1 inh: 39.9; TIM10 inh: 27.6; tim23-1 confirm: 34.5

Results for CN(Cc1ccccc1)C(=S)Nc1ccc2nc3n(c(=O)c2c1)CCCCC3 ?
tim23-1 inh: 9.4; NALP3 yeast inh: 6.1; Yeast superoxide: 93.8; tim10-1 inh: -1.1; TIM10 inh: -15.3

Results for Cc1cccc(C(=O)Oc2ccc(/C=N/O)cc2)c1 ?
tim23-1 inh: 62.0*; NALP3 yeast inh: 31.4; Yeast superoxide: 85.4; tim10-1 inh: 28.4; TIM10 inh: 41.7*; tim10 confirm: 32.4*; tim23-1 confirm: 50.2*

How did O=C(Nc1cccc(-c2cc3ccccc3oc2=O)c1)c1ccc(Br)o1 do in these assays?
tim23-1 inh: 55.5*; NALP3 yeast inh: 25.6; Yeast superoxide: 105.9; tim10-1 inh: 39.4; TIM10 inh: 43.3*; tim10 confirm: 47.0*; tim23-1 confirm: 62.0*

What do the screens show for `Cc1ccccc1N1C(=O)C2ON(c3ccccc3)C(c3ccco3)C2C1=O` (stereo unspecified)?
tim23-1 inh: 13.8; NALP3 yeast inh: 18.6; Yeast superoxide: 107.8; tim10-1 inh: 6.3; TIM10 inh: 5.5

How did CC(C)(C)c1ccc(C(=O)NCC(=O)NCc2ccccn2)cc1 do in these assays?
tim23-1 inh: -1.1; NALP3 yeast inh: 4.8; Yeast superoxide: 99.5; tim10-1 inh: 3.6; TIM10 inh: 4.1

How did Cc1nc2c(ccc3nc(NC(=O)Cc4ccccc4)sc32)s1 do in these assays?
tim23-1 inh: 36.6; NALP3 yeast inh: 26.0; Yeast superoxide: 93.0; tim10-1 inh: 37.8; TIM10 inh: 42.0*; tim10 confirm: 45.2*

Results for CCOC(=O)c1cc2oc(C(c3nnnn3C3CCCCC3)N3CCOCC3)cc2[nH]1 (stereo unspecified) ?
tim23-1 inh: 19.0; NALP3 yeast inh: 6.6; Yeast superoxide: 102.4; tim10-1 inh: 25.5; TIM10 inh: 37.7

Results for CCCCCCn1c(-c2ccco2)nc2oc3cc(OC)ccc3c(=O)c2c1=O ?
tim23-1 inh: 50.0*; NALP3 yeast inh: 16.6; Yeast superoxide: 114.0; tim10-1 inh: 33.8; TIM10 inh: 44.9*; tim10 confirm: 15.7; tim23-1 confirm: 37.3*

What do the screens show for `Cc1ccc2cc3cc(C(=O)N4CC(C)CC(C)C4)oc3nc2c1` (stereo unspecified)?
tim23-1 inh: 52.5*; NALP3 yeast inh: -6.7; Yeast superoxide: 114.5; tim10-1 inh: 38.0; TIM10 inh: 48.0*; tim10 confirm: 39.2*; tim23-1 confirm: 60.5*

How did CN(CC(=O)Nc1ccc(Cl)c(S(=O)(=O)N2CCOCC2)c1)C(=O)c1ccc(C#N)cc1 do in these assays?
tim23-1 inh: 3.7; NALP3 yeast inh: 10.4; Yeast superoxide: 92.4; tim10-1 inh: -4.2; TIM10 inh: 3.9

Results for Cc1c(C(=O)Nc2cccc([N+](=O)[O-])c2)sc2ncn(CC(=O)N3CCOCC3)c(=O)c12 ?
tim23-1 inh: -1.3; NALP3 yeast inh: -0.5; Yeast superoxide: 98.0; tim10-1 inh: 7.3; TIM10 inh: 6.1

What do the screens show for `CCCNC(=O)c1ccc2c(c1)ncn2-c1cc(C)cc(C)c1`?
tim23-1 inh: 37.7; NALP3 yeast inh: 9.3; Yeast superoxide: 94.4; tim10-1 inh: 27.1; TIM10 inh: 41.9*; tim10 confirm: 21.6

Results for N#Cc1ccc(COC(=O)C2CC(=O)N(CCc3ccccc3)C2)cc1 (stereo unspecified) ?
tim23-1 inh: 30.0; NALP3 yeast inh: -14.0; tim10-1 inh: 32.2; TIM10 inh: 16.3

What do the screens show for `Cc1ccc(/C=C(\NC(=O)c2ccc(C)cc2)c2nc(=S)[nH][nH]2)cc1`?
tim23-1 inh: 53.3*; NALP3 yeast inh: 5.4; Yeast superoxide: 96.1; tim10-1 inh: 20.8; TIM10 inh: 28.1; tim23-1 confirm: 35.5

Results for CC(C)OP(=O)(OC(C)C)/C(C=O)=N\Nc1ccc([N+](=O)[O-])cc1 ?
tim23-1 inh: 67.2*; NALP3 yeast inh: 40.9; Yeast superoxide: 77.0; tim10-1 inh: 38.2; TIM10 inh: 50.9*; tim10 confirm: 49.9*; tim23-1 confirm: 67.5*

How did Cc1ccc(-c2nc3sc(C#N)c(N)n3c(=O)c2C#N)cc1 do in these assays?
tim23-1 inh: -16.7; NALP3 yeast inh: 7.1; Yeast superoxide: 109.6; tim10-1 inh: -33.5; TIM10 inh: -24.1

How did Cc1ccc(Oc2nc3c(c(=O)n(C)c(=O)n3C)n2C)cc1C do in these assays?
tim23-1 inh: 16.9; NALP3 yeast inh: 18.2; Yeast superoxide: 104.7; tim10-1 inh: 7.8; TIM10 inh: -3.0

Results for COc1ccc(CNc2nc(Cl)c(C#N)s2)cc1 ?
tim23-1 inh: 35.2; NALP3 yeast inh: 24.1; Yeast superoxide: 99.2; tim10-1 inh: 38.7; TIM10 inh: 18.0

Results for COc1ccc(/C=C2/SC(=O)NC2=O)cc1 ?
tim23-1 inh: 39.5; NALP3 yeast inh: 32.2; Yeast superoxide: 99.5; tim10-1 inh: 38.8; TIM10 inh: 37.9

What do the screens show for `CC(=O)n1cc(C(C[N+](=O)[O-])SCCN)c2ccccc21` (stereo unspecified)?
tim23-1 inh: 89.2*; NALP3 yeast inh: 42.6; Yeast superoxide: 102.9; tim10-1 inh: 22.9; TIM10 inh: 91.3*; tim10 confirm: 91.6*; tim23-1 confirm: -30.7

How did N/C(=N\OC(=O)c1ccc(Cl)c(Cl)c1)c1cccc(CSc2ccccn2)c1 do in these assays?
tim23-1 inh: 78.6*; NALP3 yeast inh: 15.0; Yeast superoxide: 101.8; tim10-1 inh: 39.4; TIM10 inh: 72.2*; tim10 confirm: 83.7*; tim23-1 confirm: 48.9*
